The record followed here is PubChem BioAssay (NCATS).

SMILES strings stand for the structures. Unmarked numbers belong to inactive results. Inconclusive results are not listed. Activity calls are given as the source filed them. Unless noted, calls follow the shape of the dose curve; as a rule, active = well fitted cell-killing curve with a large enough effect; inconclusive = small, poorly fitted or top-dose-only effect, or effect the other way; inactive = no such curve, though single readings can be large or run the other way.

A short description of one assay: Quantitative High-Throughput drug screen in 47 multiple myeloma cell lines against the NCATS MIPE library collection: KMS11_JCRBsus cell viability assay (AID 1919873). Also: nearly all actives have a fitted effect of over 50% in size. Also: potency is read from the fitted curve at half-maximal effect.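 As to viability (% of control): 100% = DMSO-only wells and 0% = media-only wells without cells.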 The following applies: KMS11 myeloma viability, CellTiter-Glo ATP luminescence, 48 h; series mostly up to 45.8 µM; viability (% of control): at the top concentration. The essentials:
(§1)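 qHTS format: cells plated (500/well), pin-dosed with MIPE 4.0 compounds, kept 48 h at 37 °C. Readout was CellTiter-Glo luminescence, median RLU.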
On the technique in general: In ATP-based viability assays light output follows the ATP content of the culture.
`O=S(=O)(c1cccc2cnccc12)N1CCCNCC1`: the “viability (% of control)” value was 85.4%.
On to `Oc1c(Cl)cc(Cl)c2cccnc12`, for which the Potency is 18.7 µM (active).
For `Nc1nc(=S)c2[nH]cnc2[nH]1`, the Potency was 4.18 µM (active).
Turning to `CN(C)CCc1c[nH]c2ccc(C[C@H]3COC(=O)N3)cc12`, the “viability (% of control)” value was 102%.
On the same count and under the same terms, the result for `CCc1cc(C(N)=S)ccn1` reads 131%.
For `C1CCC(C(CC2CCCCN2)C2CCCCC2)CC1` (configuration not stated), the Potency was 8.33 µM (active).
With `CC(C)(C)NC(=O)[C@H]1CC[C@H]2[C@@H]3CC[C@H]4NC(=O)C=C[C@]4(C)[C@H]3CC[C@]12C`, the “viability (% of control)” value was 99.4%.
The same measure, in the same setting: the result for `CCN(C)C(=O)Oc1cccc([C@H](C)N(C)C)c1` reads 93.3%; that for `COc1c(N2CCNC(C)C2)c(F)cc2c(=O)c(C(=O)O)cn(C3CC3)c12` (configuration not stated), 104%.
Regarding `CC(C)(C)C(=O)OCOP(=O)(COCCn1cnc2c(N)ncnc21)OCOC(=O)C(C)(C)C`, the Potency is 23.5 µM (active).
Turning to `CCn1cc(C(=O)O)c(=O)c2cc(F)c(N3CCN(C)CC3)cc21`, the “viability (% of control)” value is 98.3%.
The same measure, in the same setting: next, `CC(C)OC(=O)OCOP(=O)(CO[C@H](C)Cn1cnc2c(N)ncnc21)OCOC(=O)OC(C)C`: 112%.
In the case of `CC1=CC(=O)c2ccccc2C1=O`, the Potency was 18.7 µM (active).
Consider `CCN(CC)CCn1c(=O)c(Cc2ccc(OC)cc2)nc2ccccc21`, for which the “viability (% of control)” value was 108%.
With `CN(Cc1cc(Br)cc(Br)c1N)C1CCCCC1`, the “viability (% of control)” value was 88.4%.
The same measure, in the same setting: next, `COC(c1ccccc1)(c1ccccc1)[C@H](Oc1nc(C)cc(C)n1)C(=O)O`: 105%; `CCOc1cc(N)c(Cl)cc1C(=O)NCC1CN(Cc2ccc(F)cc2)CCO1` (configuration not stated): 112%.
Still for that read-out and setting: the result for `NNC(=O)c1ccncc1` reads 124%; that for `COc1ccc(-c2ccc3cc(C(=O)O)ccc3c2)cc1C12CC3CC(CC(C3)C1)C2`, 105%.
Same read-out and setting: the result for `Nc1[nH]c(=O)ncc1F` reads 98.4%.
For `O=C(O)c1cc(=O)[nH]c(=O)[nH]1`, the “viability (% of control)” value is 124%.
On the same count and under the same terms, the result for `CC1=NN(c2ccccc2)C(=O)C1` reads 107%.
Take `COc1cc(NCc2ccc3nc(N)nc(N)c3c2C)cc(OC)c1OC`: the Potency was 2.64 µM (active).
Consider `COc1cc([C@@H]2c3cc4c(cc3[C@H](O)[C@H]3COC(=O)[C@H]23)OCO4)cc(OC)c1OC`, for which the “viability (% of control)” value was 3.19%.
The same measure, in the same setting: next, `C#CCN[C@@H]1CCc2ccccc21`: 105%; `CCOC(=O)c1ccc(OC(=O)CCCCCN=C(N)N)cc1`: 114%.
On the same count and under the same terms, the result for `Cn1nnc2c(C(N)=O)ncn2c1=O` reads 103%.
Still for that read-out and setting: next, `O=C(O)c1cn(C2CC2)c2cc(N3CCNCC3)c(F)cc2c1=O`: 112%; `Cc1nnc(C(=O)NC(C)(C)c2nc(C(=O)NCc3ccc(F)cc3)c(O)c(=O)n2C)o1`: 95.3%.
For the compound `NC(=O)c1cccc(N)c1`, the “viability (% of control)” value was 129%.
On the same count and under the same terms, next, `CC(N)C12CC3CC(CC(C3)C1)C2` (configuration not stated): 109%; `C[C@@H](CN1CC(=O)NC(=O)C1)N1CC(=O)NC(=O)C1`: 108%.
Same read-out and setting: next, `NC(=O)c1ccc2[nH]ccc2c1`: 94.6%; `CC1=C(C(=O)O)N2C(=O)[C@@H](NC(=O)C(N)c3ccccc3)[C@H]2SC1` (some centres not stated): 140%; `CCCCS(=N)(=O)CCC(N)C(=O)O` (configuration not stated): 93.8%.
On the same count and under the same terms, next, `Cn1c(=O)c2c(ncn2CC(O)CO)n(C)c1=O` (configuration not stated): 118%.
For `COC(=O)Nc1nc2ccc(C(=O)c3ccccc3)cc2[nH]1`, the Potency was 0.332 µM (active).

Another assay is described as follows: Quantitative High-Throughput drug screen in 47 multiple myeloma cell lines against the NCATS MIPE library collection: KMS28BM_JCRB cell viability assay (AID 1919874). Also: nearly all actives have a fitted effect of over 35% in size. Also: potency is read from the fitted curve at half-maximal effect. As to conditions: CellTiter-Glo ATP, 48 h; series mostly up to 45.8 µM; viability, % of control: at the top concentration. The essentials:
as §1
`Oc1c(Cl)cc(Cl)c2cccnc12`: the Potency was 16.6 µM (active).
As to `CN(C)CCc1c[nH]c2ccc(C[C@H]3COC(=O)N3)cc12`, the “viability, % of control” value was 91.1%.
Still for that read-out and setting: next, `CCN(C)C(=O)Oc1cccc([C@H](C)N(C)C)c1`: 94.4%; `COc1c(N2CCNC(C)C2)c(F)cc2c(=O)c(C(=O)O)cn(C3CC3)c12` (configuration not stated): 122%.
Consider `CC(C)OC(=O)OCOP(=O)(CO[C@H](C)Cn1cnc2c(N)ncnc21)OCOC(=O)OC(C)C`, for which the Potency is 14.8 µM (active).
For `CCOC(=O)c1ccc(OC(=O)CCCCCN=C(N)N)cc1`, the “viability, % of control” value was 118%.
For `CCCCS(=N)(=O)CCC(N)C(=O)O` (configuration not stated), the “viability, % of control” value was 115%.

The nature of another assay: qHTS drug screen for cell cycle checkpoint inhibitors in PARPi-resistant BRCA-mutant ovarian cancer cell lines. (AID 1963452; calls by dose curve). The following applies: PEO1/OlaR viability, CellTiter-Glo luminescence, 96 h; stronger effect = lower value. The essentials: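 PEO1, PEO4 and PEO1/OlaR ovarian cancer cells, 600 per well, exposed 96 h at 37C to a dilution series. Viability read by CellTiter-Glo luminescence, normalized to DMSO and empty wells; activity summarized as Z-AUC.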
In general terms: Quantitative high-throughput screening tests each substance at several concentrations.
Regarding `O=S(=O)(c1cccc2cnccc12)N1CCCNCC1`, the Z-AUC was -0.00128.
On the same count and under the same terms, the result for `Oc1c(Cl)cc(Cl)c2cccnc12` reads 0.201; that for `Nc1nc(=S)c2[nH]cnc2[nH]1`, 0.0206.
Same read-out and setting: next, `CCc1cc(C(N)=S)ccn1`: 0.368; `C1CCC(C(CC2CCCCN2)C2CCCCC2)CC1` (configuration not stated): -0.764.
The same measure, in the same setting: the result for `CC(C)(C)NC(=O)[C@H]1CC[C@H]2[C@@H]3CC[C@H]4NC(=O)C=C[C@]4(C)[C@H]3CC[C@]12C` reads 1.47.
Turning to `CC(C)(C)C(=O)OCOP(=O)(COCCn1cnc2c(N)ncnc21)OCOC(=O)C(C)(C)C`, the Z-AUC is 0.383.
The same measure, in the same setting: next, `CCn1cc(C(=O)O)c(=O)c2cc(F)c(N3CCN(C)CC3)cc21`: 1.22; `CC1=CC(=O)c2ccccc2C1=O`: 0.899.
Still for that read-out and setting: next, `CCN(CC)CCn1c(=O)c(Cc2ccc(OC)cc2)nc2ccccc21`: 0.658; `CN(Cc1cc(Br)cc(Br)c1N)C1CCCCC1`: 1.09; `COC(c1ccccc1)(c1ccccc1)[C@H](Oc1nc(C)cc(C)n1)C(=O)O`: 1.02.
On the same count and under the same terms, the result for `CCOc1cc(N)c(Cl)cc1C(=O)NCC1CN(Cc2ccc(F)cc2)CCO1` (configuration not stated) reads 1.79; that for `COc1ccc(-c2ccc3cc(C(=O)O)ccc3c2)cc1C12CC3CC(CC(C3)C1)C2`, 0.117; that for `Nc1[nH]c(=O)ncc1F`, 1.66.
In the case of `O=C(O)c1cc(=O)[nH]c(=O)[nH]1`, the Z-AUC was 0.444.
Same read-out and setting: the result for `CC1=NN(c2ccccc2)C(=O)C1` reads 0.285.
Same read-out and setting: the result for `COc1cc(NCc2ccc3nc(N)nc(N)c3c2C)cc(OC)c1OC` reads 0.262.
The same measure, in the same setting: the result for `C#CCN[C@@H]1CCc2ccccc21` reads -0.484; that for `CCOC(=O)c1ccc(OC(=O)CCCCCN=C(N)N)cc1`, 1.08; that for `Cn1nnc2c(C(N)=O)ncn2c1=O`, 1.52.
For the compound `O=C(O)c1cn(C2CC2)c2cc(N3CCNCC3)c(F)cc2c1=O`, the Z-AUC was 0.135.
Still for that read-out and setting: next, `Cc1nnc(C(=O)NC(C)(C)c2nc(C(=O)NCc3ccc(F)cc3)c(O)c(=O)n2C)o1`: -0.384.
The same measure, in the same setting: next, `NC(=O)c1cccc(N)c1`: 1.42; `CC(N)C12CC3CC(CC(C3)C1)C2` (configuration not stated): 0.887; `C[C@@H](CN1CC(=O)NC(=O)C1)N1CC(=O)NC(=O)C1`: 1.24.
On the same count and under the same terms, the result for `NC(=O)c1ccc2[nH]ccc2c1` reads -0.236.
`Cn1c(=O)c2c(ncn2CC(O)CO)n(C)c1=O` (configuration not stated): the Z-AUC was 0.897.
